Numbering of substitutions follows the chain as printed.
Assays:
Assay in all cases: PBM; 200 nM protein, PBS
Conditions in all cases: dsDNA, one strand shown
[1] = target: NKX3-2 (Homo sapiens, UniProt P78367 192-278, P234S)
[2] = target: NKX3-2 (Homo sapiens, UniProt P78367 192-278)
[3] = target: T1, SIX6 (Homo sapiens, UniProt O95475 114-200, L167I)
T1 sequence: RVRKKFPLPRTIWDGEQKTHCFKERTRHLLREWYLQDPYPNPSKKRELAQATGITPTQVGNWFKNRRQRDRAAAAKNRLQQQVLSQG

[4] = target: T2, SIX6 (Homo sapiens, UniProt O95475 114-200, L143V)
T2 sequence: T1 sequence with L30V, I54L

[5] = target: HOXC10 (Homo sapiens, UniProt Q9NYD6 254-340)
[6] = target: T3, SIX6 (Homo sapiens, UniProt O95475 114-200, T165P)
T3 sequence: T1 sequence with T52P, I54L

[7] = target: T4, SIX6 (Homo sapiens, UniProt O95475 114-200, L167M)
T4 sequence: T1 sequence with I54M

[8] = target: T5, SIX6 (Homo sapiens, UniProt O95475 114-200, L143M)
T5 sequence: T1 sequence with L30M, I54L

[9] = target: T6, SIX6 (Homo sapiens, UniProt O95475 114-200, T165G)
T6 sequence: T1 sequence with T52G, I54L

[10] = target: T7, SIX6 (Homo sapiens, UniProt O95475 114-200, T139Q)
T7 sequence: T1 sequence with T26Q, I54L

[11] = target: HOXC10 (Homo sapiens, UniProt Q9NYD6 254-340, K271E)
[12] = target: T8, SIX6 (Homo sapiens, UniProt O95475 114-200, L167V)
T8 sequence: T1 sequence with I54V

[13] = target: T9, SIX6 (Homo sapiens, UniProt O95475 114-200, T165I)
T9 sequence: T1 sequence with T52I, I54L

[14] = target: CRX (Homo sapiens, UniProt O43186 26-111)
[15] = target: CRX (Homo sapiens, UniProt O43186 26-111, E42D)
[16] = target: CRX (Homo sapiens, UniProt O43186 26-111, R41L)
[17] = target: HOXD13 (Homo sapiens, UniProt P35453 263-343)
[18] = target: HOXD13 (Homo sapiens, UniProt P35453 263-343, T313A)
[19] = target: T10, NKX2-6 (Homo sapiens, UniProt A6NCS4 118-204, R150C)
T10 sequence: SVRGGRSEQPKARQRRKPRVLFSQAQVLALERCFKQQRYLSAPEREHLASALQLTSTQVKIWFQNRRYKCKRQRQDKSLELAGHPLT

Chain of CRX (Homo sapiens, UniProt O43186 26-111, E42D) (O43186 26-111 E42D): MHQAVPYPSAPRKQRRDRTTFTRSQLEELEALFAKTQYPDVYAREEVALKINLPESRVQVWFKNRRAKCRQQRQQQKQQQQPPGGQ
Chain of NKX3-2 (Homo sapiens, UniProt P78367 192-278, P234S) (P78367 192-278 P234S): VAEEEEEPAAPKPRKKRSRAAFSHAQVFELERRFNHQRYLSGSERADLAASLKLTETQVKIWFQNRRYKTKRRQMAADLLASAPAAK
Chain of HOXC10 (Homo sapiens, UniProt Q9NYD6 254-340) (Q9NYD6 254-340): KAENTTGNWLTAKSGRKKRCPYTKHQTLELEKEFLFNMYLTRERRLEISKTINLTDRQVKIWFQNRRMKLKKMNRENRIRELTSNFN
Chain of HOXC10 (Homo sapiens, UniProt Q9NYD6 254-340, K271E) (Q9NYD6 254-340 K271E): as the sequence (Q9NYD6 254-340) above, with K18E counted along it
Chain of NKX3-2 (Homo sapiens, UniProt P78367 192-278) (P78367 192-278): as the sequence (P78367 192-278 P234S) above, with S43P counted along it
Chain of CRX (Homo sapiens, UniProt O43186 26-111, R41L) (O43186 26-111 R41L): as the sequence (O43186 26-111 E42D) above, with R16L, D17E counted along it
Chain of CRX (Homo sapiens, UniProt O43186 26-111) (O43186 26-111): as the sequence (O43186 26-111 E42D) above, with D17E counted along it
Chain of HOXD13 (Homo sapiens, UniProt P35453 263-343, T313A) (P35453 263-343 T313A): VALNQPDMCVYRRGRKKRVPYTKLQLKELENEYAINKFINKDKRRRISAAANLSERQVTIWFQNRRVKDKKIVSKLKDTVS
Chain of HOXD13 (Homo sapiens, UniProt P35453 263-343) (P35453 263-343): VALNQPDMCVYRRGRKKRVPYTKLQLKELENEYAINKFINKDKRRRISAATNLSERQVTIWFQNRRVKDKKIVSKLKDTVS

With CCGTAGGC the binding signal [1] was 10.5 upbm affinity estimate (log intensity, higher = more binding, comparable within an allelic series) and the binding signal [2] was 10.4 upbm affinity estimate (log intensity, higher = more binding, comparable within an allelic series).
CGCACGCC was tested, and the binding signal [3] was 8.9 upbm affinity estimate (log intensity, higher = more binding, comparable within an allelic series), the binding signal [4] was 8.88 upbm affinity estimate (log intensity, higher = more binding, comparable within an allelic series) and the binding signal [5] was 10.1 upbm affinity estimate (log intensity, higher = more binding, comparable within an allelic series). The binding signal [6] was 8.83 upbm affinity estimate (log intensity, higher = more binding, comparable within an allelic series), the binding signal [7] was 9.01 upbm affinity estimate (log intensity, higher = more binding, comparable within an allelic series) and the binding signal [8] was 8.91 upbm affinity estimate (log intensity, higher = more binding, comparable within an allelic series). The binding signal [9] was 8.9 upbm affinity estimate (log intensity, higher = more binding, comparable within an allelic series), the binding signal [10] was 8.93 upbm affinity estimate (log intensity, higher = more binding, comparable within an allelic series) and the binding signal [11] was 10 upbm affinity estimate (log intensity, higher = more binding, comparable within an allelic series). The binding signal [12] was 8.9 upbm affinity estimate (log intensity, higher = more binding, comparable within an allelic series) and the binding signal [13] was 8.9 upbm affinity estimate (log intensity, higher = more binding, comparable within an allelic series).
For CCAGCGCA, the binding signal [5] was 10 upbm affinity estimate (log intensity, higher = more binding, comparable within an allelic series) and the binding signal [11] was 10 upbm affinity estimate (log intensity, higher = more binding, comparable within an allelic series).
For CAGCCAGG, the binding signal [3] was 9.07 upbm affinity estimate (log intensity, higher = more binding, comparable within an allelic series), the binding signal [4] was 8.86 upbm affinity estimate (log intensity, higher = more binding, comparable within an allelic series) and the binding signal [6] was 8.91 upbm affinity estimate (log intensity, higher = more binding, comparable within an allelic series). For the same sequence, the binding signal [7] was 9.02 upbm affinity estimate (log intensity, higher = more binding, comparable within an allelic series), the binding signal [8] was 9.06 upbm affinity estimate (log intensity, higher = more binding, comparable within an allelic series) and the binding signal [9] was 9.14 upbm affinity estimate (log intensity, higher = more binding, comparable within an allelic series). For the same sequence, the binding signal [10] was 9.1 upbm affinity estimate (log intensity, higher = more binding, comparable within an allelic series), the binding signal [12] was 9.01 upbm affinity estimate (log intensity, higher = more binding, comparable within an allelic series) and the binding signal [13] was 8.99 upbm affinity estimate (log intensity, higher = more binding, comparable within an allelic series).
For GCCGGTCC, the binding signal [14] was 8.03 upbm affinity estimate (log intensity, higher = more binding, comparable within an allelic series), the binding signal [15] was 8.04 upbm affinity estimate (log intensity, higher = more binding, comparable within an allelic series) and the binding signal [16] was 8.24 upbm affinity estimate (log intensity, higher = more binding, comparable within an allelic series).
With GCCAGCCC the binding signal [3] was 8.95 upbm affinity estimate (log intensity, higher = more binding, comparable within an allelic series), the binding signal [4] was 8.86 upbm affinity estimate (log intensity, higher = more binding, comparable within an allelic series) and the binding signal [6] was 8.85 upbm affinity estimate (log intensity, higher = more binding, comparable within an allelic series). The binding signal [7] was 9.06 upbm affinity estimate (log intensity, higher = more binding, comparable within an allelic series), the binding signal [8] was 9.06 upbm affinity estimate (log intensity, higher = more binding, comparable within an allelic series) and the binding signal [9] was 9.06 upbm affinity estimate (log intensity, higher = more binding, comparable within an allelic series). The binding signal [10] was 9.07 upbm affinity estimate (log intensity, higher = more binding, comparable within an allelic series), the binding signal [12] was 8.96 upbm affinity estimate (log intensity, higher = more binding, comparable within an allelic series) and the binding signal [13] was 9.01 upbm affinity estimate (log intensity, higher = more binding, comparable within an allelic series).
In the case of AGGCCCGC, the binding signal [14] is reported as 8.17 upbm affinity estimate (log intensity, higher = more binding, comparable within an allelic series), the binding signal [15] is reported as 8.1 upbm affinity estimate (log intensity, higher = more binding, comparable within an allelic series) and the binding signal [16] is reported as 8.27 upbm affinity estimate (log intensity, higher = more binding, comparable within an allelic series).
In the case of ACCGTCCG, the binding signal [14] is reported as 8.31 upbm affinity estimate (log intensity, higher = more binding, comparable within an allelic series), the binding signal [15] is reported as 8.44 upbm affinity estimate (log intensity, higher = more binding, comparable within an allelic series) and the binding signal [16] is reported as 8.35 upbm affinity estimate (log intensity, higher = more binding, comparable within an allelic series).
CGCCTAGC was tested, and the binding signal [1] was 10.6 upbm affinity estimate (log intensity, higher = more binding, comparable within an allelic series) and the binding signal [2] was 10.6 upbm affinity estimate (log intensity, higher = more binding, comparable within an allelic series).
With CGCGCGAG the binding signal [17] was 9.48 upbm affinity estimate (log intensity, higher = more binding, comparable within an allelic series) and the binding signal [18] was 9.67 upbm affinity estimate (log intensity, higher = more binding, comparable within an allelic series).
For AGAGGACC, the binding signal [1] was 11.8 upbm affinity estimate (log intensity, higher = more binding, comparable within an allelic series) and the binding signal [2] was 11.8 upbm affinity estimate (log intensity, higher = more binding, comparable within an allelic series).
In the case of CACGGCTG, the binding signal [19] is reported as 9.52 upbm affinity estimate (log intensity, higher = more binding, comparable within an allelic series).
With AGAGCTCT the binding signal [5] was 10 upbm affinity estimate (log intensity, higher = more binding, comparable within an allelic series) and the binding signal [11] was 10.1 upbm affinity estimate (log intensity, higher = more binding, comparable within an allelic series).
In the case of CGGCTAGC, the binding signal [5] is reported as 9.98 upbm affinity estimate (log intensity, higher = more binding, comparable within an allelic series) and the binding signal [11] is reported as 10 upbm affinity estimate (log intensity, higher = more binding, comparable within an allelic series).
For ACCAAATA, the binding signal [5] was 10.8 upbm affinity estimate (log intensity, higher = more binding, comparable within an allelic series).
GAGTCGCC was tested, and the binding signal [19] was 9.64 upbm affinity estimate (log intensity, higher = more binding, comparable within an allelic series).
For CCGCCGAG, the binding signal [19] was 9.67 upbm affinity estimate (log intensity, higher = more binding, comparable within an allelic series).
